Compounds without any hit were thinned out: in the full panel of roughly 83,000, 20% have a hit.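 Results are percent growth after 48 hours of single-concentration exposure. 100 means growth as in untreated cells, lower positive values show inhibition; negative values down to -100 show cell death.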 A number with no mark means an inactive call. The source made the active and inactive calls. The calls were made as follows: active = growth percent below 10; inactive = the rest.
These molecules were tested on M14 melanoma (assay: NCI-60 one-dose screen, 48 h (100 = growth as untreated, 0 = no growth, -100 = all killed)). Conditions: 10 µM.
In the case of `Cc1ccc(C(=O)NCCCNc2nc(Nc3ccc(N4CCN(C)CC4)cc3)nc3ccsc23)cc1`, the growth is reported as -7.88% (active). Molecule `O=C(c1ccc(-n2c(=O)[nH]c3ccccc3c2=O)cc1)N1CCOCC1` has a growth of 99.3%. `O=S(=O)(c1ccc(Cl)cc1)c1nc(-c2ccccc2)oc1S(=O)(=O)c1ccc(Cl)cc1` was tested, and the growth was 90.8%. `Cc1ccc(C(C)C)cc1NC(=O)c1ccccc1N(C)C` showed a growth of 93.9%. In the case of `COc1ccc2[nH]c(O)c(N=NC(=O)COc3ccc(NC(=O)Nc4ccc(Cl)c(Cl)c4)cc3)c2c1`, the growth is reported as -42.2% (active). In the case of `COc1cccc(-c2nn(-c3ccccc3)cc2-c2ccnc(NCCCNC(=O)Nc3ccc(F)cc3)c2)c1`, the growth is reported as -21% (active). `CN1CCN(c2ccc(Nc3nc(NCCCNC(=O)c4ccc(F)cc4)c4sccc4n3)cc2)CC1` was tested, and the growth was -7% (active). With `CC1(C)CC[C@]2(C(=O)Nc3ccccc3)CC[C@]3(C)C(=CC[C@@H]4[C@@]5(C)CC[C@H](N)C(C)(C)[C@@H]5CC[C@]43C)[C@H]2C1` the growth was 82.4%. In the case of `C[C@H]1[C@H](C)CC[C@]2(COC(=O)CCC(=O)NCC#CCN3CCNCC3)CC[C@]3(C)C(=CC[C@@H]4[C@@]5(C)CCCNC(C)(C)[C@@H]5CC[C@]43C)[C@H]12`, the growth is reported as -16.7% (active). Molecule `O=C(Nc1ccncc1)c1ccc(-n2c(=O)[nH]c3ccccc3c2=O)cc1` has a growth of 97.4%. Work on `Cc1ccc(C(C)C)cc1NC(=O)c1ccccc1O` yielded a growth of 43.2%. `CCCS(=O)(=O)c1oc(-c2ccc(F)cc2)nc1S(=O)(=O)c1ccc(F)cc1` was tested, and the growth was -37.5% (active). With `CN(C)c1cccc2c(S(=O)(=O)Nc3cccc(-c4csc(NC(=O)CCCCCN5CCN(c6cc7c(cc6F)C(=O)N(C6CCC(=O)NC6=O)C7=O)CC5)n4)c3)cccc12` (configuration not stated) the growth was 97.3%. With `CC(=C(c1ccc(OCCN2CCCCC2)cc1)c1ccc(OCCN2CCCCC2)cc1)c1ccccc1` the growth was -47.2% (active). With `CC[C@@]1(O)C(=O)OCc2c1cc1n(c2=O)Cc2c-1nc1cc(F)c(C)c3c1c2[C@@H](N)CC3` the growth was -20.8% (active). `O=C(Cn1cc(CSc2nnc3oc4ccccc4n23)nn1)Nc1cccc(Cl)c1` showed a growth of 87.8%. `C=C(C)[C@@H]1CC[C@]2(C(=O)OC)CC[C@]3(C)[C@H](CC[C@@H]4[C@@]5(C)CC[C@H](N)C(C)(C)[C@@H]5CC[C@]43C)[C@@H]12` was tested, and the growth was -74% (active). With `COc1ccc(-c2nc(S(=O)(=O)c3ccc(C)cc3)c(S(C)(=O)=O)o2)cc1` the growth was -31.9% (active). For `CCN1CCN(c2ccc(NC(=O)Nc3ccc(-c4cc(C(=O)NC(C)C)c5ncccc5n4)cc3)cc2C(F)(F)F)CC1`, the growth was -88.4% (active). With `C=C[C@H]1[C@H](O[C@@H]2OC(CO)[C@@H](O)[C@H](O)C2OC(=O)c2c(O)cc(O)cc2-c2cccc(O)c2)OC=C2C(=O)OCC[C@H]21` (some centres not stated) the growth was 101%. With `COc1ccc(C(C)=C(c2ccc(OCCCN(C)C)cc2)c2ccc(OCCCN(C)C)cc2)cc1` the growth was -79.8% (active). With `CC1(C)CC[C@]23CC[C@]4(C)[C@H](CC[C@@H]5[C@@]6(C)CC[C@H](N)C(C)(C)[C@@H]6CC[C@]54C)[C@H]2[C@H]1OC3=O` the growth was -77.6% (active). With `CCN1CCN(c2ccc(NC(=O)Nc3ccc(-c4cc(C(=O)NC)c5ncccc5n4)cc3)cc2C(F)(F)F)CC1` the growth was -100% (active). With `COc1ccc2[nH]c(O)c(N=NC(=O)c3cc(-c4ccc(C)cc4)nc4ccccc34)c2c1` the growth was 99.1%. Molecule `O=C(Cn1cc(CSc2nnc3oc4ccccc4n23)nn1)Nc1ccc(Br)cc1` has a growth of 98.8%. `CN1CCN(c2ccc(Nc3nc(N4CCN(S(=O)(=O)c5ccc(F)cc5)CC4)c4sccc4n3)cc2)CC1` was tested, and the growth was -56.9% (active). For `COc1ccccc1NCc1ccc(CO)n1-c1ccc(C)cc1`, the growth was 101%. In the case of `CC(=C(c1ccc(OCCCN(C)C)cc1)c1ccc(OCCCN(C)C)cc1)c1ccccc1`, the growth is reported as -56.9% (active). Work on `CN1CCN(c2ccc(Nc3nc(NCCCNC(=O)c4ccccc4)c4sccc4n3)cc2)CC1` yielded a growth of 38.6%. For `CCCCCc1ccc(S(=O)(=O)N(C(C)=O)c2cc(-c3csc(N(C)C(C)=O)n3)ccc2N2CCN(C)CC2)cc1`, the growth was -78.1% (active). With `C=C1CC[C@H](C(=C)C)[C@H]2C=C(C)C(=O)C3=C(C(=O)[C@@](C)(O)C3)[C@H]12` the growth was -30.3% (active). With `CC(=O)Nc1nc(-c2ccc(N3CCN(C)CC3)c(NS(=O)(=O)c3cccc4c(N(C)C)cccc34)c2)cs1` the growth was -57.5% (active). For `CNC(=O)c1cccc(N2CCc3c2ccc(NC(=O)Nc2ccc(N4CCN(C)CC4)c(C(F)(F)F)c2)c3F)c1`, the growth was -93.3% (active). `CN1CCN(c2ccc(Nc3nc(N4CCN(S(=O)(=O)c5ccc(Cl)cc5)CC4)c4sccc4n3)cc2)CC1` was tested, and the growth was -60.6% (active). `CC1(C)CC[C@]2(C(=O)NCCCNCCCCNCCCN)CC[C@]3(C)C(=CC[C@@H]4[C@@]5(C)Cc6c([nH]c7ccccc67)C(C)(C)[C@@H]5CC[C@]43C)[C@H]2C1` was tested, and the growth was 59.7%. `C=CC(=O)Nc1nc(-c2cccc(NS(=O)(=O)c3cccc4c(N(C)C)cccc34)c2)cs1` was tested, and the growth was -78.7% (active). Molecule `COC1CC(Cn2cc(COc3ccc4ccc(=O)oc4c3)nn2)C(OCc2ccccc2)C(OCc2ccccc2)C1OCc1ccccc1` (configuration not stated) has a growth of 102%.
